We go through 62 compounds from PubChem BioAssay AID492956 (The Scripps Research Institute Molecular Screening Center, 2010).

SMILES strings stand for the structures. About 3,300 (0.97%) of roughly 340,000 compounds were called active. Only a selection was taken, and actives are over-represented in it overall. Unmarked numbers belong to inactive results.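 The calls were made as follows: active = inhibition above the mean over all tested compounds plus 3 SD (cut at about 30% in these data); inactive = the rest.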

The target of the test is Platelet-activating factor acetylhydrolase 2, cytoplasmic (Homo sapiens) (UniProt Q99487). The test can be described thus: PAFAH2 enzyme inhibitors, primary screen, biochemical, fluorescence polarization, human (AID 492956).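 Also: inhibitors block probe labeling of enzyme so polarization drops; 0% = enzyme with DMSO and 100% = wells lacking PAFAH2 protein.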 Particulars: recombinant PAFAH2, FP-rhodamine activity probe, at 3.39 µM, hits give high values. On the technique in general: In fluorescence polarisation assays a small probe gives low polarisation when free and higher when bound to something large.
As to `O=C(Cc1ccc([N+](=O)[O-])cc1)Nc1ccc(C(=O)N2CCOCC2)cc1`, the inhibition (as a rule, the drop in the measured response relative to a control, in per cent) is 1.43%.

In the case of `CNC(=O)C1CC(=O)N(Cc2ccc3c(c2)OCO3)C(=Nc2ccc(F)cc2)S1` (configuration not stated), the inhibition was 0.97%. With `O=C(COC(=O)c1ccc(O)cc1O)NNC(=O)c1cccs1` the figure was 6.29%. Take `C/C(Cn1nnc2ccccc21)=N\OC(=O)c1cc(F)c(F)cc1Cl`: the inhibition is 75.7% (active). With `CC1(C)C2CC=C(/C=N/NC(=O)C3CC3)C1C2` (configuration not stated) the figure was -2.63%; with `O=C(c1cccnc1)N(Cc1ccccc1)C(=O)c1cccnc1`, 3.92%. In the case of `CCCN(CCC)C(=O)C1c2ccccc2Oc2ccccc21`, the inhibition was 32.9% (active). For `O=C(Oc1cccc(NC2=NS(=O)(=O)c3ccccc32)c1)c1ccncc1`, the inhibition is -0.09%. With `C[C@H]1CCC(=O)N([C@H](CSc2ccccc2)Cc2ccccc2)CC1` the figure was 4.65%; with `O=C(COC(=O)/C=C/c1ccc(Br)o1)Nc1cccc(S(=O)(=O)N2CCOCC2)c1`, 42% (active); with `COc1ccc(C(C(=O)NCc2ccccc2)N(Cc2cccs2)C(=O)c2cnccn2)cc1` (configuration not stated), 2.03%. With `COc1cc(NC(=S)NCCSc2ccc(C)cc2)cc(OC)c1` the figure was 5.74%; with `CCOC(=O)C1=C(CNC2CCCCC2)NC(=O)NC1c1cc(C)ccc1C` (configuration not stated), -10.1%; with `CC1=C(C(=O)Nc2ccc(Cl)cc2)C(c2ccco2)NC(=O)N1` (configuration not stated), 0.63%. With `COc1ccc(S(=O)(=O)N2CCOCC2)cc1NC(=O)Cc1coc2cc(C)ccc12` the figure was 39.9% (active); with `O=c1[nH]n(-c2ccc([N+](=O)[O-])cc2)c(=O)c2ccccc12`, 32.5% (active); with `CCCNC(=O)CCc1c(C)nc2c(c(C)nn2-c2ccc(C)cc2)c1C`, -8.03%.

Take `Cc1nc(N)nc(Cl)c1CCC1OCCO1`: the inhibition was -3.02%. To `CCOC(=O)CSc1nnc(NC(=O)c2cccc(S(=O)(=O)N3CCCC3)c2)s1` belongs 1.53%; to `Cc1cnc(C)c(N2CCN(C(=O)C3CCC(=O)N(CCc4cccc(F)c4)C3)CC2)n1` (configuration not stated), 6.98%; to `O=C(CO/N=C/c1ccccc1OC(F)F)NC1CCCC1`, 4.52%. As to `Cc1ccc(NC(=O)C2CC2)cc1S(=O)(=O)N1CCOCC1`, the inhibition is -3.1%. With `Cc1ccc(S(=O)(=O)N(C)CC(=O)OCC(=O)Nc2ccccc2)cc1` the figure was 0.35%; with `CCCCN1Cc2c(nc3cc(-c4ccccc4)[nH]n3c2=O)C1=O`, 40.2% (active). To `Cc1ccc(S(=O)(=O)N(C)C)cc1NC(=O)COC(=O)c1c(C)noc1C` belongs -9.47%; to `O=C(COC(=O)c1cccc(Cl)c1)Nc1ccc2[nH]c(=O)[nH]c2c1`, -4.35%.

In the case of `COc1cc(C(C)=O)ccc1OC(=O)CN1C(=O)c2ccccc2C1=O`, the inhibition was 1.95%. With `O=C(CSC1=Nc2ccccc2C2=NC(c3ccccc3)C(=O)N12)NCC1CCCO1` (configuration not stated), the inhibition was 7.84%. With `C/C=C/C(=O)OCc1csc(CC(=O)Nc2ccccc2C)n1` the figure was 2.3%; with `Cc1cnc(NC(=O)c2ccccn2)s1`, 13.5%. For the compound `Cn1cccc1C(=O)OCC(=O)c1ccc(Br)s1`, the inhibition was 40.2% (active).

As to `COc1ccc(C(C)C)cc1S(=O)(=O)Nc1ncn[nH]1`, the inhibition was -3.51%. As for `Cc1ccc(NC(=O)Cc2nc(COC(=O)C(C)NS(=O)(=O)c3ccc(C)cc3)cs2)cc1` (configuration not stated), the inhibition was 67.5% (active). With `Cc1c(C)c2c(OCC(=O)N[C@@H](C(=O)O)c3ccccc3)cc3c(c2oc1=O)CCC(C)(C)O3` the figure was 90.8% (active); with `COCCCN1C(=O)C(=O)/C(=C(/O)c2ccc(S(=O)(=O)N3CCOCC3)cc2)C1c1ccc(F)cc1` (configuration not stated), 1.52%; with `O=C(NCN1CCN(CCO)CC1)c1cnccn1`, -3.5%. With `Oc1ccccc1C1=NN(c2ccccc2)C(c2ccccc2)C1` (configuration not stated) the figure was 2.45%.

In the case of `Cc1ccc2c(c1)N(CC(=O)NCC1CCCO1)C(=O)CO2` (configuration not stated), the inhibition was 3.2%.

With `Cc1cc(C(=O)N/N=C/c2ccc(O)c([N+](=O)[O-])c2)c(C)n1-c1ccc(F)cc1`, the inhibition is 15.3%. With `COCC1CCCN(C(=O)c2ccc3oc(C(C)C)nc3c2)C1` (configuration not stated) the figure was 2.06%; with `COc1ccccc1/C=C/C(=O)OCC(=O)NC1CCCCCC1`, 93.2% (active). To `CC(=O)c1c(N2CCN(c3ccc(F)cc3)CC2)nc(=S)n(-c2ccccc2)c1C` belongs -5.81%; to `CCc1ccc2oc(-c3ccc(N)cc3)nc2c1`, 8.24%; to `CCOC(=O)c1oc2c(CN3CCN(CCO)CC3)c(O)c(CC)cc2c(=O)c1-c1nc2ccccc2s1`, -4.68%. With `CCCCNC(=O)N(O)C1N(/N=C/c2ccccc2O)C(=S)SC1(C)C` (configuration not stated) the figure was 12%; with `Cc1ccc(C(=O)OCC(=O)N2CCCCCC2)cc1S(=O)(=O)N1CCOCC1`, 10.7%.

On to `CCn1c(SCC(=O)N/N=C/c2ccncc2)nc2ccccc21`, for which the inhibition is 14.4%.

Turning to `Cc1cc(C)n2nc(C(=O)OCC(=O)N(CCC#N)c3ccc(F)cc3)nc2n1`, the inhibition was -0.66%. To `O=c1oc(-c2ccccc2NS(=O)(=O)c2ccc(Cl)cc2)nc2ccccc12` belongs 82.1% (active); to `C[C@@H]1CC[C@]2(O[C@@H](CCO)C[C@H](O)[C@H]2O)O1`, -8.93%; to `COc1ccc([N+](=O)[O-])cc1NC(=O)COC(=O)/C=C/c1ccco1`, 14.1%. With `COc1ccc(COC(=O)c2ccc(Cl)c(S(=O)(=O)N3CCOCC3)c2)cc1F` the figure was 8%; with `COc1ccc(S(=O)(=O)N2CCOCC2)cc1NC(=O)CC1CC2CCC1C2` (configuration not stated), 70.4% (active). As to `N=C1C(c2nc3ccccc3s2)=C(O)CN1NC(=O)c1ccc([N+](=O)[O-])cc1`, the inhibition is 8.9%. To `CC(=O)Nc1ccc(NC(=O)COC(=O)c2ccccc2C(=O)c2ccccc2)cc1` belongs 32.1% (active); to `O=C(COC(=O)c1cccs1)NCc1cccs1`, 44.2% (active); to `COc1ccccc1C(=O)NC(=S)NC12CC3CC(CC(C3)C1)C2`, -0.29%.

As for `Cc1ccc(S(=O)(=O)N2CCN(CC(=O)N/N=C/c3cc([N+](=O)[O-])ccc3Cl)CC2)cc1`, the inhibition was -3.59%.

As for `COC(CCN(C)C)(c1ccccc1)c1ccccc1`, the inhibition was 3.5%. Consider `COCc1c(C(=O)OCC(=O)Nc2ccc(OC(F)F)cc2)oc2ccccc12`, for which the inhibition is 30.5% (active). With `CC(NC(=O)COC(=O)c1ccc2c(c1)OCO2)c1ccccc1` (configuration not stated) the figure was 55% (active). With `Cc1ccc(S(=O)(=O)N(NC2=NS(=O)(=O)c3ccccc32)C(=O)c2ccccc2)cc1` the figure was -5.48%.
